Experimental data reported in the supplement of paper PMC10849652.
Of roughly 8,800 targets only a part is listed; those with a hit were picked by preference. About 0.5% of all pairs of compound and target were hits. Unmarked numbers belong to inactive results.

Key:
Assay in all cases: log2 fold change, soluble protein after heating vs DMSO (PISA); higher = thermal stabilisation; K562 lysate, 10 uM; active = over 0.2 and 3.5 SD of the protein, either way, in both replicates (recomputed)
erlotinib = compound: C#Cc1cccc(Nc2ncnc3cc(OCCOC)c(OCCOC)cc23)c1 [erlotinib]
In short: (§1)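 Log-two fold change in thermal stability relative to solvent controls is reported from duplicates. For each sample, crude K562 extract from dounce-homogenised pellets in PBS pH 7.4 with 1 mM MgCl2, at 1 mg/mL protein, was treated with 10 μM compound for 30 min. Aliquots heated for 3 min across 48°C-58°C were pooled, brought to 0.5% NP-40 at 4°C and cleared at 21,000xg for 90 min. The supernatant was quantified by TMTpro 16plex LC-MS/MS with channel sums equalised.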

[1] = compound: C/C(=N\NC(=O)C1=CC(=CC=C1)S(=O)(=O)N2CCOCC2)/C3=C(C=CC(=C3)Cl)O
In short: as §1

[2] = compound: C1=CC(=CC=C1C2=NC3=C(N2)C=C(C=C3)C(=O)N)OC4=CC=C(C=C4)Cl
In short: as §1

[3] = compound: C1=CC2=C(C=CC(=C2)/C=C\3/C(=O)NC(=NCC4=CC=CS4)S3)N=C1
In short: as §1

[4] = compound: C1=CC2=NC=CN=C2C=C1/C=C/3\C(=O)NC(=O)S3
In short: as §1

[5] = compound: C1=CC=C(C=C1)C2=NC(=C(N2)C3=CC=NC=C3)C4=CC(=C(C=C4)Cl)O
In short: as §1

[6] = compound: C1=CC=C2C(=C1)C3=NNC4=CC=CC(=C43)C2=O
In short: as §1

[7] = compound: C1CCN(C1)C(=O)NC2=CC=CC(=C2)NC3=NC=C(C(=N3)NCCC4=CN=CN4)Br
In short: as §1

[8] = compound: C1CN(CCC1(CC2=CC=C(C=C2)Cl)N)C3=NC=NC4=C3C=CN4
In short: as §1

IRAK-1-4 Inhibitor I = compound: C1COCCN1CCN2C3=CC=CC=C3N=C2NC(=O)C4=CC(=CC=C4)[N+](=O)[O-] [IRAK-1-4 Inhibitor I]
In short: as §1

ibrutinib = compound: C=CC(=O)N1CCC[C@@H](n2nc(-c3ccc(Oc4ccccc4)cc3)c3c(N)ncnc32)C1 [ibrutinib]
In short: as §1

[9] = compound: CC(=O)c1cnc2ccc(-c3cc(Cl)c(O)c(Cl)c3)nc2c1N[C@H]1CC[C@H](CN(C)C)CC1
In short: as §1

ralimetinib = compound: CC(C)(C)Cn1c(N)nc2ccc(-c3[nH]c(C(C)(C)C)nc3-c3ccc(F)cc3)nc21 [ralimetinib]
In short: as §1

[10] = compound: CC(C)(O)CC(=O)NCCn1ccc2ncnc(Nc3ccc(Oc4cccc(C(F)(F)F)c4)c(Cl)c3)c21
In short: as §1

[11] = compound: CC(C)C1=C2N=C(C=C(N2N=C1)NCC3=CC=CC=C3)NCCCCCCN
In short: as §1

[12] = compound: CC1=C(C(CC(=O)N1)C2=CC=C(C=C2)C(F)(F)F)C(=O)NC3=C(C=C4C(=C3)C=NN4)F
In short: as §1

[13] = compound: CC1=C(C2=C(C=C1)C(=O)C3=CC=CC=C3N2CCCN)C
In short: as §1

[14] = compound: CC1=C(C=C(C=C1)NC(=O)C2=CC(=CC=C2)C(C)(C)C#N)NC3=CC4=C(C=C3)N=CN(C4=O)C
In short: as §1

[15] = compound: CC1=C(C=C(C=C1)NC(=O)C2=CC(=CC=C2)N(C)C)NC(=O)C3=CC=C(C=C3)O
In short: as §1

[16] = compound: CC1=CC=C(C=C1)SC2=C3C=C(SC3=CN=C2)C(=O)N
In short: as §1

UniProt O43156, sequence (O43156 whole entry, looked up): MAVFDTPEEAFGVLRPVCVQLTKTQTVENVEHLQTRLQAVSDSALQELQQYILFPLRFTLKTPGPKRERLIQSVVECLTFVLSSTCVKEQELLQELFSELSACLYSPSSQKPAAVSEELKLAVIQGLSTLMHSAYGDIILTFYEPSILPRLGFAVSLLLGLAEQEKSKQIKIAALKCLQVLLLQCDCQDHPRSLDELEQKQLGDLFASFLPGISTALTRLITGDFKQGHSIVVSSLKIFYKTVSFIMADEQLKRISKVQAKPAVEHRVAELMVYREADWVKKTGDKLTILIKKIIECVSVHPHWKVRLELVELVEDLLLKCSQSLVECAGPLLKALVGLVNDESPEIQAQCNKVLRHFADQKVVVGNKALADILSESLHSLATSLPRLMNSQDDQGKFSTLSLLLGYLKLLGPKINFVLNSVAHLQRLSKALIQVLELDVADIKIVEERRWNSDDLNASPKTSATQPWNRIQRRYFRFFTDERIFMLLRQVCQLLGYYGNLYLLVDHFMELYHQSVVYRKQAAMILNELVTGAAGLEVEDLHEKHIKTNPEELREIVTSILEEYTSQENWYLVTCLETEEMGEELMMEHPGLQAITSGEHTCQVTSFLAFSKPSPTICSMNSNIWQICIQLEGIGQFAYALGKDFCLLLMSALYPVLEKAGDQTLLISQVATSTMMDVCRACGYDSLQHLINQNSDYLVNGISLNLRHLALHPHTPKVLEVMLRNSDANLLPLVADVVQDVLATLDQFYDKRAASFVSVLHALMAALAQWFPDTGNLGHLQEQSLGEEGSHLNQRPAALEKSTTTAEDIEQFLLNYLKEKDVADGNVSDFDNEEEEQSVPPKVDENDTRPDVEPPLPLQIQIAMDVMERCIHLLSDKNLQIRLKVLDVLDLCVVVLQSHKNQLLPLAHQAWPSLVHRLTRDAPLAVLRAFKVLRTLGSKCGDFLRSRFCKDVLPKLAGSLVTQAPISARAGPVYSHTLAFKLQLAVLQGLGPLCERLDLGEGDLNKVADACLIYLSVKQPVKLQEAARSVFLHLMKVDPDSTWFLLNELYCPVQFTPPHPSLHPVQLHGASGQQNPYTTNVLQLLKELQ
UniProt Q96CW5, sequence (Q96CW5 whole entry, looked up): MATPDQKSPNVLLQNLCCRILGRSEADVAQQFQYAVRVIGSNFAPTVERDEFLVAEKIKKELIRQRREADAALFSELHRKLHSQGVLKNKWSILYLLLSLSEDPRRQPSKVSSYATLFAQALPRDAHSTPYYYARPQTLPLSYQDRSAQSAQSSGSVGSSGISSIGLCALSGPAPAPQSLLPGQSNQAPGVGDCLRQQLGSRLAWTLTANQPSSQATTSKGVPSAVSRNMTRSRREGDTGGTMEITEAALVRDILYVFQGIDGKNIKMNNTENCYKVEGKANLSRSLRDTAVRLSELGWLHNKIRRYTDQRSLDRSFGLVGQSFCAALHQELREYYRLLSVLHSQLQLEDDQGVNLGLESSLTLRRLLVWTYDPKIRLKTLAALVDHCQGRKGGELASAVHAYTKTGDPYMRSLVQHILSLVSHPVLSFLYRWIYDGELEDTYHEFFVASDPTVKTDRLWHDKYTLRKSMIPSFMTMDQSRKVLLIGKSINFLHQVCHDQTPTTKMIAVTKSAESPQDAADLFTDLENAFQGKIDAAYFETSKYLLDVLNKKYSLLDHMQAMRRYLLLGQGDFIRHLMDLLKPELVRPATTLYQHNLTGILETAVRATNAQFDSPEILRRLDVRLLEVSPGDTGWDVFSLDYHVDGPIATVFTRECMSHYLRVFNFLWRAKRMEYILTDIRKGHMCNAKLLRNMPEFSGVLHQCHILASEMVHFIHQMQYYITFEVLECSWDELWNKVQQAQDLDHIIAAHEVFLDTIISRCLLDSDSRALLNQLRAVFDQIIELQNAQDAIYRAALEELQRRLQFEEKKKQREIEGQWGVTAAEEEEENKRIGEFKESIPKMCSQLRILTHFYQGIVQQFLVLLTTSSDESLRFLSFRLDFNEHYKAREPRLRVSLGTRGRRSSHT
UniProt Q9NZI7, sequence (Q9NZI7 whole entry, looked up): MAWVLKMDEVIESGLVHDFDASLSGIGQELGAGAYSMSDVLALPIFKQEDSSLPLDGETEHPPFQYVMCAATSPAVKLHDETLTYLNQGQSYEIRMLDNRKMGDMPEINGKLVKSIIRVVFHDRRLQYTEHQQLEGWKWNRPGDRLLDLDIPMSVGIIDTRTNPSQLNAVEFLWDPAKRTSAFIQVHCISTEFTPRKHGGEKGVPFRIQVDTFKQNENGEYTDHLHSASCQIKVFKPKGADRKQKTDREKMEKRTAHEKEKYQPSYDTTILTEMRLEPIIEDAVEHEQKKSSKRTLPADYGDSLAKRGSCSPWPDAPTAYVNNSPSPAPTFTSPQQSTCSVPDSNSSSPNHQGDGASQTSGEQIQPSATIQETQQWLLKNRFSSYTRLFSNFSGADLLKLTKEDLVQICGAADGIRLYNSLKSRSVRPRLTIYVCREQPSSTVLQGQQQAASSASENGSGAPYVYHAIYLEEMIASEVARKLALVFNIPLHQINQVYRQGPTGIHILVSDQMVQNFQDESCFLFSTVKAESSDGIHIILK
UniProt Q96BS2, sequence (Q96BS2 whole entry, looked up): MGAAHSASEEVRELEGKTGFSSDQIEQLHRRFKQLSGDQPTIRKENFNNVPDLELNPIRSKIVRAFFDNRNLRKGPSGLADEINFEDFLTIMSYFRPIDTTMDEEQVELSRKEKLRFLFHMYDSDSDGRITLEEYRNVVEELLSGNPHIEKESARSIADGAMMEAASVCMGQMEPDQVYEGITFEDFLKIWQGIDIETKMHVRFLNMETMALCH
UniProt Q5R3I4, sequence (Q5R3I4 whole entry, looked up): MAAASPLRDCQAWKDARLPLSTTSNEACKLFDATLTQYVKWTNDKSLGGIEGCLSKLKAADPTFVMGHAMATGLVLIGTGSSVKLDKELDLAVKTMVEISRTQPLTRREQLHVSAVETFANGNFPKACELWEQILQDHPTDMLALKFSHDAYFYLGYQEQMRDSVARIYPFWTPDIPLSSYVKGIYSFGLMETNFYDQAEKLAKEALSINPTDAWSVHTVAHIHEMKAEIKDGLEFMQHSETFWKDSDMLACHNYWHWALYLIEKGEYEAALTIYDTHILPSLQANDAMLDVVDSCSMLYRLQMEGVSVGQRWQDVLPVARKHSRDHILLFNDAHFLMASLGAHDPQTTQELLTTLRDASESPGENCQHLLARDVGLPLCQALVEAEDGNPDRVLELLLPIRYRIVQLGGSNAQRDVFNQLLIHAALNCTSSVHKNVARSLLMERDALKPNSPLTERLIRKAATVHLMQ
UniProt P22314, sequence (P22314 whole entry, looked up): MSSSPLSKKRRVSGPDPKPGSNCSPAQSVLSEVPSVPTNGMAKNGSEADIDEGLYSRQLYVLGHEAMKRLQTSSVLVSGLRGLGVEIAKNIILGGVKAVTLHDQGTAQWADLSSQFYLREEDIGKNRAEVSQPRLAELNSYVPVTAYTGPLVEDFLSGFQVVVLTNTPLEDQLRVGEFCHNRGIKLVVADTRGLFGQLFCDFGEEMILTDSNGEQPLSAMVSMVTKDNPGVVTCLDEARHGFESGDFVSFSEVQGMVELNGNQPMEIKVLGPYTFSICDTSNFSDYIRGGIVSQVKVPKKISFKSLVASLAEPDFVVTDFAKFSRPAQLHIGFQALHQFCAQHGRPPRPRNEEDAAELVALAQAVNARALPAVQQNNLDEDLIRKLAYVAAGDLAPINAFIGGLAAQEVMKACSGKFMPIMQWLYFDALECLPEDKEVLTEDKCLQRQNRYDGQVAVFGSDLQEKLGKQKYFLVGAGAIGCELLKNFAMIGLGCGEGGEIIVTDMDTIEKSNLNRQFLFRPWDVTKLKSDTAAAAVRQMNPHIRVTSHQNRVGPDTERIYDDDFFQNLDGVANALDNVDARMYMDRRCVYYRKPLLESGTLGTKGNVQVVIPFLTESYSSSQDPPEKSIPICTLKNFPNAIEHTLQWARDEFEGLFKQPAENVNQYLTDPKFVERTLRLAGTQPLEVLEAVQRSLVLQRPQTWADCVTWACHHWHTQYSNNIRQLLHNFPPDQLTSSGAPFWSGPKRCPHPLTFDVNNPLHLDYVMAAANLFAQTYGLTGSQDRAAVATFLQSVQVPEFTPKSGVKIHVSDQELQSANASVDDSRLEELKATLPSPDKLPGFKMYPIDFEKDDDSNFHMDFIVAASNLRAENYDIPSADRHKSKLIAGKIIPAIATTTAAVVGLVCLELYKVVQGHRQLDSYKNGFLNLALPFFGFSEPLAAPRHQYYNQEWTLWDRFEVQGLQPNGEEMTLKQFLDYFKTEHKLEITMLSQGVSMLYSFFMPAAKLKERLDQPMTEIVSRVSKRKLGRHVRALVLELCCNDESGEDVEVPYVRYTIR
UniProt Q8IZ69, sequence (Q8IZ69 whole entry, looked up): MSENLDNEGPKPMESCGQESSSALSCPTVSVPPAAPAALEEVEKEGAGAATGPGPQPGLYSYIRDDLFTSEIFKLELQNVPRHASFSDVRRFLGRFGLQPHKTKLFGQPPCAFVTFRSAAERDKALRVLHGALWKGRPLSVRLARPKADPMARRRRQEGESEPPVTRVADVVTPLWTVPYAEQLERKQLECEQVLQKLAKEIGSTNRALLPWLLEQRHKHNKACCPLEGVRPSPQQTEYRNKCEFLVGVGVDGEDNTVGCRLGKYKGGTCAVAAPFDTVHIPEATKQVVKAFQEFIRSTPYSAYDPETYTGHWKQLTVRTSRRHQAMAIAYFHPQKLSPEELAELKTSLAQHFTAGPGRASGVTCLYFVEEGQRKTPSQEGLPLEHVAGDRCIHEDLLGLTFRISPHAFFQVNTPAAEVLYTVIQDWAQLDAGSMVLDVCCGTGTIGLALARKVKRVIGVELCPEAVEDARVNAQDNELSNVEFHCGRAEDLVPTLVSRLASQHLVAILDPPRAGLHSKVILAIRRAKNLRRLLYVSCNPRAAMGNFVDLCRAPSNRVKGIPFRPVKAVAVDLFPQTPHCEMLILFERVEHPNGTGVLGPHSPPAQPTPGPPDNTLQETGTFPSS

Row | Target | log2 fold change (erlotinib) | log2 fold change [1] | log2 fold change [2] | log2 fold change [3] | log2 fold change [4] | log2 fold change [5] | log2 fold change [6] | log2 fold change [7] | log2 fold change [8] | log2 fold change (IRAK-1-4 Inhibitor I) | log2 fold change (ibrutinib) | log2 fold change [9] | log2 fold change (ralimetinib) | log2 fold change [10] | log2 fold change [11] | log2 fold change [12] | log2 fold change [13] | log2 fold change [14] | log2 fold change [15] | log2 fold change [16]
1 | TNPO3 (UniProt Q9Y5L0) | 0.022 | 0.001 | -0.019 | -0.018 | 0.019 | -0.008 | 0 | 0.018 | 0.017 | 0.021 | -0.008 | 0.015 | 0.003 | -0.023 | -0.033 | -0.006 | 0 | -0.015 | 0.003 | 0.008
2 | TPM3 isoform 2 (UniProt P06753) | -0.075 | -0.007 | -0.065 | -0.008 | 0.003 | 0.004 | 0.038 | 0.039 | -0.074 | -0.042 | 0.03 | -0.007 | -0.02 | 0.05 | -0.034 | -0.005 | -0.019 | -0.073 | 0.002 | -0.006
3 | UBA1 (UniProt P22314) | 0.034 | 0.017 | -0.022 | 0.003 | 0.004 | 0.002 | -0.044 | 0 | 0.02 | -0.013 | -0.002 | 0.003 | 0.053 | 0 | 0.027 | -0.018 | 0.006 | 0 | 0.015 | 0.02
4 | TUBGCP3 (UniProt Q96CW5) | -0.035 | 0.021 | -0.054 | 0.044 | 0.02 | -0.039 | 0.012 | -0.044 | -0.019 | -0.054 | -0.007 | 0.018 | 0.03 | 0.045 | -0.039 | 0.003 | -0.037 | 0.004 | 0.106 | 0.028
5 | TESC (UniProt Q96BS2) | -0.043 | 0.042 | 0.03 | 0.074 | -0.042 | -0.006 | 0.036 | 0.003 | 0.04 | -0.003 | 0.065 | -0.029 | 0.005 | 0.056 | -0.055 | 0.043 | 0.015 | 0 | -0.013 | -0.077
6 | TTI1 (UniProt O43156) | -0.017 | 0.033 | -0.049 | 0.003 | -0.012 | -0.02 | -0.003 | -0.032 | -0.037 | 0.015 | 0 | 0.014 | 0.018 | -0.049 | -0.029 | 0.013 | 0.02 | 0.068 | -0.009 | 0.026
7 | TRIM65 (UniProt Q6PJ69) | 0.047 | -0.072 | -0.008 | 0.021 | -0.005 | -0.044 | -0.054 | 0.026 | 0.007 | -0.025 | 0.053 | 0.073 | 0.046 | -0.035 | 0.005 | 0.047 | 0.006 | 0.006 | 0.003 | -0.063
8 | UBE3B (UniProt Q7Z3V4) | -0.14 | -0.218 | -0.3 | 0.056 | 0.142 | 0.011 | -0.022 | -0.04 | -0.12 | 0.019 | 0.041 | 0.019 | 0.02 | -0.074 | -0.112 | 0.068 | 0 | -0.004 | -0.022 | 0.023
9 | TRIP12 isoform 2 (UniProt Q14669) | 0.034 | 0.013 | -0.014 | 0.004 | 0.024 | -0.027 | -0.02 | 0.019 | -0.021 | -0.032 | 0 | -0.031 | 0.109 | 0.044 | -0.028 | -0.004 | 0.066 | 0.058 | -0.012 | 0.031
10 | TUBA1B (UniProt P68363) | 0.031 | -0.022 | 0.009 | -0.018 | 0.006 | -0.013 | -0.018 | 0.009 | 0.02 | 0.022 | -0.012 | 0.008 | 0.025 | 0.003 | 0.021 | -0.011 | -0.003 | 0.018 | 0.022 | 0.005
11 | TOR3A (UniProt Q9H497) | 0 | 0.002 | 0.006 | -0.008 | -0.01 | -0.012 | -0.087 | 0.039 | 0.013 | 0.021 | 0.008 | 0.023 | 0.002 | -0.017 | -0.001 | 0.018 | -0.022 | -0.036 | 0.018 | 0.365 (active)
12 | UBE3C (UniProt Q15386) | 0.035 | -0.061 | -0.067 | 0.011 | -0.036 | -0.01 | -0.022 | 0.027 | 0.049 | 0 | -0.011 | 0.024 | 0.012 | -0.028 | -0.011 | 0.005 | 0.04 | -0.021 | 0.021 | 0.01
13 | TRMT2A (UniProt Q8IZ69) | -0.042 | -0.015 | -0.007 | 0.012 | -0.012 | -0.012 | -0.004 | -0.005 | 0.002 | -0.007 | 0.002 | 0.005 | 0.026 | -0.005 | 0.001 | 0.012 | -0.007 | -0.03 | 0.035 | 0.008
14 | TTC38 (UniProt Q5R3I4) | 0.037 | 0.015 | 0.009 | 0.039 | 0.007 | 0.035 | -0.022 | -0.003 | 0.068 | -0.004 | -0.049 | 0.033 | 0.008 | 0.007 | -0.011 | 0.005 | 0.332 (active) | -0.013 | 0.067 | 0.014
15 | TRA2A (UniProt Q13595) | -0.164 | -0.261 | -0.092 | -0.03 | -0.137 | 0.038 | -0.024 | 0.083 | -0.234 | -0.102 | 0.127 | -0.018 | -0.079 | -0.013 | 0.21 | -0.027 | 0.039 | 0.056 | 0.019 | -0.007
16 | UBP1 (UniProt Q9NZI7) | 0.018 | -0.109 | -0.095 | 0.048 | 0.016 | 0.01 | 0.032 | -0.034 | -0.017 | 0.029 | -0.006 | 0.056 | 0.024 | -0.004 | 0.048 | -0.028 | 0.047 | 0.03 | -0.037 | 0.004
